# Sampled rows, rich in hits. Any-hit rate of the full collection: about 12%.
# Sfp PPTase inh: inhibitors of Bacillus subtilis Sfp phosphopantetheinyl transferase; Q9F4F7; Biochemical Sfp PPTase activity, qHTS; Potency, µM, for the others: largest response in the series, negative = inhibition, hits mostly inhibitors; actives 3.5% (n = 310,000); AID 1490;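 also: the enzyme is Sfp with the accession as filed and its product quenches rhodamine fluorescence; 0% = enzyme reaction without inhibitor and -100% = no enzyme wells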
#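 After 15 min at room temperature with compound, 15 nM Sfp received 5 uM rhodamine-CoA plus 12.5 uM BHQ-2-ybbR (50 mM Hepes pH 7.6, 10 mM MgCl2). Rate came from the fluorescence difference over 30 min, ex 525/em 598 nm.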
# HP1b binding inh: HP1-beta chromodomain-methylated histone interaction inhibition; P83916; AlphaScreen HP1-beta / biotin-H3K9me3 peptide binding; Potency, µM (highest dose often 114 µM), without a hit: at the highest dose activity change, negative = inhibition, usual class: inhibitors; actives 0.56% (n = 390,000); also: nearly all actives have a fitted effect of over 70% in size
# Target sequence (P83916 whole entry, looked up): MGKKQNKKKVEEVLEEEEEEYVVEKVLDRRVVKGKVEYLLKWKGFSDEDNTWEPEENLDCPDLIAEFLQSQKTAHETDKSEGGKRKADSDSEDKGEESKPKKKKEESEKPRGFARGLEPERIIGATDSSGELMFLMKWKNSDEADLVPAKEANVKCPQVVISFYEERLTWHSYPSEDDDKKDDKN
#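 AlphaScreen: HP1-beta (50 nM) preformed 30 min with biotin-H3(1-18)K9me3 peptide (50 nM) in PBS pH 7.4, 0.01% Tween-20. Compound added for 30 min at RT, then streptavidin donor/nickel chelate acceptor beads (10 ug/mL) for 30 min.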
# G9a block: blocks human histone lysine methyltransferase G9a; Q96KQ7; G9a H3K9 monomethylation, AlphaScreen, 2 h; Potency, µM (doses to about 102 µM), without a hit: at the highest dose activity, negative = inhibition, usual class: inhibitors; actives 8.8% (n = 350,000); AID 504332; also: % is scaled to controls: 0 for no effect and ±100 for the full control effect; nearly all actives have a fitted effect of over 75% in size
# Target sequence (Q96KQ7 913-1193 limits assumed): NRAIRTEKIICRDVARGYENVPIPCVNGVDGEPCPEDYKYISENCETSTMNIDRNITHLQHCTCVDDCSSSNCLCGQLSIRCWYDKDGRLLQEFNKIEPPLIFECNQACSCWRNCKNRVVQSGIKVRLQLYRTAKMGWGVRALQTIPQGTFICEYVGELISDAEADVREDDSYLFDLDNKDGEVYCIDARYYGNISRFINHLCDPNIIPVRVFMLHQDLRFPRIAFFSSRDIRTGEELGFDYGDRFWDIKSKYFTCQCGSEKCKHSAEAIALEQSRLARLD
#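 Using a bead-based AlphaScreen, monomethylated H3K9 product from 2 h room-temperature reactions (G9a 20 nM, peptide 500 nM, SAM 20 uM) was detected with 0.5 ug/mL rabbit anti-H3K9me1 antibody.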
# BAZ2B inh: inhibitors of human BAZ2B bromodomain; Q9UIF8; actives 4.4% (n = 360,000); Potency, µM (series often up to 114 µM), for inactives: at the top dose activity change, negative = inhibition, hits mostly inhibitors; AlphaScreen BAZ2B-H3K14Ac peptide displacement; also: % is scaled to controls: 0 for no effect and ±100 for the full control effect; nearly all actives have a fitted effect of over 60% in size
#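 BAZ2B (50 nM) with biotin-H3(5-23)K14Ac peptide (50 nM) in PBS pH 7.4, 0.01% Tween-20, preformed 30 min, then compound 30 min at room temperature; top concentration 110uM. AlphaScreen streptavidin donor/nickel chelate acceptor beads (10 ug/mL final), 20 min dark, signal read.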
# JMJD2A Tudor inh: inhibitors of human JMJD2A Tudor domain; O75164; AlphaScreen JMJD2A-Tudor / H3K4me3 peptide binding; Potency, µM (top dose mostly 114 µM), without a hit: at the top dose activity change, negative = inhibition, usual class: inhibitors; actives 4.4% (n = 390,000); also: % is scaled to controls: 0 for no effect and ±100 for the full control effect; nearly all actives have a fitted effect of over 50% in size
# L3MBTL1 inh: inhibitors of human L3MBTL1; AID 485360; Potency, µM (series often up to 57.1 µM), without a hit: at the top dose activity, negative = inhibition, most hits filed as inhibitors; actives 0.66% (n = 230,000); AlphaScreen L3MBTL1–H3K9me1 peptide binding; Q9Y468; also: % is scaled to controls: 0 for no effect and ±100 for the full control effect; nearly all actives have a fitted effect of over 60% in size
#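 L3MBTL1 (50 nM) pre-complexed 30 min with biotinylated H3(1-15)K9me1 peptide (75 nM), then compounds added for 30 min at room temperature; AlphaScreen streptavidin donor/nickel chelate acceptor beads (10 ug/mL final) read after 30 min dark incubation.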
# The depositor's hits bear a star; ? = inconclusive; / = not tested or not shown; [ ] = dose if it differs, or a comment. Calls follow the shape of the dose curve; as a rule, active = well fitted curve in the direction sought with a large enough effect; inconclusive = small, poorly fitted or top-dose-only effect, or another doubt; inactive = no such curve, though single readings can be large; an effect the other way counts as inactive or inconclusive. Potency is read from the fitted curve at half-maximal effect.
SMILES,Sfp PPTase inh,HP1b binding inh,G9a block,BAZ2B inh,JMJD2A Tudor inh,L3MBTL1 inh
CC(=O)Nc1nnc(-c2ccccn2)o1,?,16%,28µM*,?,?,3%
NNC(=O)CN1CCN(c2ncc(C(F)(F)F)cc2Cl)CC1,19%,36%,5%,-9%,3%,-4%
CN(C)/C=C/c1c([N+](=O)[O-])c2ccc(O)cc2n1-c1ccccc1,2.5µM*,-28%,/,35µM*,?,-4%
O=C(NC(=S)Nc1ccccc1N1CCCC1)c1ccco1,32µM*,?,/,40µM*,?,-6%
CN1CCc2nc3sc(C(=O)NCc4ccccc4)c(N)c3cc2C1,-27%,24%,11µM*,?,-13%,-17%
O=C(CN1CCN(c2ccccc2Cl)CC1)NC1CCCc2ccccc21 (stereo not given),?,?,8.9µM*,20µM*,1µM*,1%
CCCC[C@@H]1C[C@H]1[C@@H](NP(=O)(c1ccccc1)c1ccccc1)c1ccccc1OC,-19%,/,/,/,/,/
O=C(NCc1ccccn1)c1c(Cl)cccc1Cl,12%,56%,-1%,0%,21%,3%
O=C(NN1C(=O)/C(=C/c2cccnc2)SC1=S)C(c1ccccc1)c1ccccc1,-10%,-11%,?,-36%,?,-12%
CCOc1ccc(CNC(=O)c2oc3c(c2C)-c2nn(Cc4cccc(Cl)c4)cc2CC3)cc1,/,35%,-20%[59 µM],-14%,-17%,/
COc1cccc(S(=O)(=O)Nc2ccc(C(=O)NCc3ccco3)cc2)c1,-2%,21%,-24%[59 µM],-3%,-28%,-16%
CC(=O)NC(C)c1cc(Cl)c2ccccc2c1O (stereo not given),/,43%,-1%[0.501 µM],-4%,-11%,0%
COc1ccc(CCNC(=O)Cn2c(=O)c3cccn3c3ccc(F)cc32)c(OC)c1,/,20%,-25%[59 µM],-11%,-20%,/
CNC(=S)Nc1sc2c(c1C(=O)OC)CCC2,24%,5%,16µM*,4%,89µM*,8%
Cn1cccc1C(=O)N1CCC2(CC1)CCN(c1ccncc1)CC2,22%,/,-1%[12.7 µM],/,/,/
CCC(C)N(CCNC(=O)CC1Oc2ccccc2NC1=O)C1CCCCC1 (stereo not given),4%,58%,50µM*,8%,-7%,/
Oc1ccccc1C=NCCN1CCN(CCN=Cc2ccccc2O)C1c1ccccc1O (stereo not given),/,13%[57 µM],/,/,22µM*,/
COc1ccc(C(NC(=O)c2cccnc2)c2cc(Cl)c3cccnc3c2O)cc1OC (stereo not given),-1%,57%,19%[0.501 µM],?,-22%,?
CC(=O)Nc1ccc(NC(=O)C2CCN(c3c(NC(C)=O)c(C)nn3-c3ccccc3)CC2)cc1,/,28%[57 µM],-4%[59 µM],2%,-6%,/
CCN1C(=O)/C(=C\c2ccc(-c3cccc(C(=O)OC)c3)o2)SC1=Nc1ccc(C(=O)O)cc1,-28%,/,/,-36%,/,-11%
Cc1c(Cl)cccc1NC(=O)CC1Oc2ccccc2NC1=O (stereo not given),-31%,4%,18%[0.501 µM],-5%,5%,/
CCn1c(CC(=O)Nc2cccc(OC)c2)nnc1SCC(=O)Nc1nccs1,0%,24%,56µM*,8%,-10%,-3%
COc1ccc(S(=O)(=O)NCCCCC(=O)O)cc1C(=O)O,14%,24%,-39%,-19%,-5%,0%
CCOC(=O)c1c(NC(=O)CSc2cn(CCNC(=O)c3c(F)cccc3F)c3ccccc23)sc2c1CCCC2,/,22%,4%[59 µM],-26%,-19%,/
CC(OC(=O)CNC(=O)c1ccc2ccccc2c1)C(=O)N(C)C1CCCCC1 (stereo not given),/,21%,?,0%,-2%,3%
SMILES,Sfp PPTase inh,HP1b binding inh,G9a block,BAZ2B inh,JMJD2A Tudor inh,L3MBTL1 inh
CCOc1ccc(/C(O)=C2/C(=O)C(=O)N(c3ccccn3)C2c2ccc(F)cc2)c(C)c1 (stereo not given),-11%,-16%,28µM*,-10%,?,/
CCC(C)(C)n1nnnc1C(c1ccccc1F)N1CCN(C(=O)c2ccco2)CC1 (stereo not given),-10%,21%,?,-1%,-1%,/
CSC(=Nc1ccc(Cl)cc1)N[n+]1ccccc1,-4%,-3%,2µM*,-29%,-11%,1%
CCC(CO)Oc1cc(NCc2ccc(Cl)cc2Cl)c2ncn(C(C)C)c2c1 (stereo not given),/,-18%,/,/,40µM*,-25%
Cc1cccc(-c2n[nH]c(=S)n2/N=C/c2cccs2)c1,?,9%,0.71µM*,-26%,22µM*,-19%
Nc1nc(CN2CCN(c3ccccn3)CC2)nc(Nc2ccc(Cl)cc2)n1,10%,13%,50µM*,50µM*,?,-28%
COc1ccc(-c2[nH]c3c(c2-c2c(-n4cccc4)n(C)c(=O)[nH]c2=O)c(=O)[nH]c(=O)n3C)cc1F,/,51%,-3%[59 µM],-19%,-1%,/
CCOC(=O)N1CCN(C(=O)CCc2ccc(S(=O)(=O)NC(C)(C)C)cc2)CC1,2%,30%,/,-4%,-13%,13%
Cc1cc(=O)n(C)c(=O)n1CCCCOc1ccc([N+](=O)[O-])cc1,10%,21%,-1%,-33%,-10%[11.4 µM],-8%
O=P(c1ccccc1)(c1ccccc1)c1cc(S(=O)(=O)O)ccc1O,-12%,35µM*,35µM*,50µM*,40µM*,/
O=[N+]([O-])c1ccccc1/C=N\N1CCN(c2ccccc2)CC1,-1%,?,10µM*,18µM*,40µM*,?
CC(=O)N1N=C(c2c(-c3ccccc3)c3cc(Br)ccc3[nH]c2=O)CC1c1ccco1 (stereo not given),40µM*,40%,50µM*,-19%,-28%,-8%
COc1ccc2oc(=O)c(C(=O)N3CCN(C(=O)c4ccco4)CC3)cc2c1,-21%,-7%,18µM*,8%,79µM*,/
Cc1noc(C)c1COC(=O)c1ccc2c(c1)S(=O)(=O)c1ccccc1C2=O,1%,-7%,32µM*,?,-29%,-6%
COc1cccc(CN2CCNC(=O)C2CC(=O)NCCCC2CCCC2)c1OC (stereo not given),12%,32%,?,-19%,-7%,/
c1cncc(N=c2scc(-c3cccc4ccccc34)n2CCCn2ccnc2)c1,-10%,?,?,10µM*,35µM*,?
COc1ccc(/C=N/NC(=O)/C(=C/c2ccccc2)CCO)cc1,3%,1%,37%[59 µM],-1%,79µM*,-7%
COc1ccccc1N1Cc2ccccc2C1,?,1%,10µM*,56µM*,50µM*,-13%
